# Source: PubChem BioAssay
# In the library only some 6.1% were active in any assay of this set; here they are far more common.
# D1 ag: activates the human D1 dopamine receptor | P21728 | HEK293 T-REx D1 cells, calcium flux, agonist mode | activation, % at 2 µM | actives 1% (n = 360,000) | AID 504660; in the data active = activation above about 30%
#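 Tetracycline-induced HEK293 TREx D1 cells, force-coupled to calcium signalling, were dye-loaded with a no-wash calcium kit. Compound was pin-added after a 10 s baseline. Fluorescence was read kinetically at 1 cycle/s for 180 s, with calcium rises flagged as agonism.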
# D1 antag: blocks dopamine activation of the human D1 receptor; activity change, negative = inhibition, % at 10 µM; HEK293 TREx D1 cells, calcium flux, dopamine EC80; active compounds read low; P21728; actives 3.2% (n = 360,000); in the data active = activity change below about -30%
#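 After overnight tetracycline induction at 30 C, force-coupled D1 HEK293 cells took up a no-wash calcium dye at room temperature. Compounds were added and monitored 180 s, and the response to EC80 dopamine was then recorded.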
# D1 PAM: potentiators of human D1 dopamine receptor | P21728 | HEK293 TREx D1 cells, calcium flux, dopamine EC20 potentiation | potentiation, % at 10 µM | actives 0.036% (n = 360,000) | AID 504651; in the data active = potentiation above about 30%
# DRD3 antagonist: D3 dopamine receptor (human) antagonism | AID 652054 | max response, negative = inhibition, % | actives 2.5% (n = 360,000) | P35462 | D3R cells, DiscoveRx beta-arrestin luminescence, antagonist mode; active compounds read low; in the data active = max response below about -50%; inconclusive = no clear call, values can overlap the other calls
# Target sequence (P35462 whole entry, looked up): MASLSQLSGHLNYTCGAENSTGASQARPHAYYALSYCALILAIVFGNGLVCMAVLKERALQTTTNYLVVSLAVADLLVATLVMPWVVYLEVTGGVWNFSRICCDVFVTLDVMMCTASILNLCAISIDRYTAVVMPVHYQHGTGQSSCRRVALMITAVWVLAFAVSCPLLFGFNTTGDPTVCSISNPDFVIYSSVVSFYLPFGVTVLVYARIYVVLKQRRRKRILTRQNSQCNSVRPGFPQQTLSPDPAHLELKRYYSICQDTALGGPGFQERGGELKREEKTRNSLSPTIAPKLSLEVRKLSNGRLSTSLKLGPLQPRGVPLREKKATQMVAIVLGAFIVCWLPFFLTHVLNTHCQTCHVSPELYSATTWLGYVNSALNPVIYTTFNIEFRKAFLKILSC
#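 Cells plated overnight at 1500 cells/well, then exposed to library compounds with dopamine controls for 90 minutes at 37 degrees C. DiscoveRx reagent added for 30–60 minutes at room temperature; luminescence read, quantitative HTS format.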
# DRD3 agonist: D3 dopamine receptor (human) agonism; P35462; AID 652048; actives 0.58% (n = 410,000); max activation, %; D3R DiscoveRx beta-arrestin cells, luminescence, 90 min; in the data active = max activation above about 30%
#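 Agonist mode: compounds and dopamine controls were applied to plated cells for 90 min at 37 degrees C after an overnight attachment at 1500 cells/well. Luminescent read-out followed 30 - 60 minutes at room temperature with DiscoveRx detection reagent.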
# Hits are given with their value; - = inactive; ? = inconclusive; . = no result shown.
SMILES,D1 ag,D1 antag,D1 PAM,DRD3 antagonist,DRD3 agonist
COc1cc(CN2CCN(C(c3ccccc3)c3ccccc3)CC2)cc(OC)c1OC,-,-52,-,-85,-
CCOc1ccccc1CC1C(=O)Nc2ccc(Br)cc21 (centres undefined),-,-,-,.,-
CC1CCN(CCCCOc2ccccc2F)CC1,-,-,-,-81.9,-
CCc1ccc(OCc2ccc(C(=O)NCc3ccccn3)o2)cc1,-,-,-,-70,-
CC1(C(=O)Nc2ccc3c(c2)OCCO3)CCC(=O)N1C1CCN(Cc2ccccc2)CC1 (centres undefined),.,.,.,-,-
COc1ccc(OCC(O)CNC(=O)Nc2cc(F)ccc2C)cc1 (centres undefined),-,-41,-,-,-
COc1cccc(OC)c1OCC(O)CN1CCN(c2ccccc2)CC1 (centres undefined),-,-,-,-,-
Cc1nc(SCC(=O)N(CC(C)C)C2CCS(=O)(=O)C2)c2c(C)c(C)sc2n1 (centres undefined),-,-,-,-,-
O=c1[nH][nH]c(C(F)(F)F)c1C=NCc1ccc(Cl)cc1,-,-,-,-84.1,-
CCN1/C(=C/C=C/c2oc3ccc4ccccc4c3[n+]2CC)Oc2ccc3ccccc3c21,93,-,-,-,-
Oc1ccc2[nH]ccc2c1,-,-30,-,-,-
COc1ccc(NC(=O)C2(C)Cc3c(-c4cccc(C(F)(F)F)c4)ccnc3O2)cn1 (centres undefined),.,.,.,-,-
Cc1ccc(C)c(S(=O)(=O)Nc2ccc(C(=O)N3CCOCC3)cc2)c1,.,.,.,-51,-
O=C(Nc1ccc(SC(F)F)cc1)c1ccc(F)cc1,-,-36.6,-,-,-
Cc1[nH]c2ccccc2c1/C=C/c1nc2ccccc2c(=O)n1-c1cccc([N+](=O)[O-])c1,-,-37,-,-,-
CCOC(=O)C(C)Nc1ncnc2onc(C)c12 (centres undefined),-,-,-,.,-
Cc1cccc(C)c1NC(=O)COC(=O)CNC(=O)C1CCCCC1,-,-31,-,-,-
CCN(c1ccccc1)S(=O)(=O)c1ccc(Cl)c(NC(=O)CNC(C)c2ccccc2)c1 (centres undefined),.,.,.,-,-
CCCOc1cccc(C2/C(=C(/O)c3ccc(F)cc3)C(=O)C(=O)N2CCN(C)C)c1 (centres undefined),-,-,-,-,-
COc1ccc2c(c1)C(O)C(CO)C(C(=O)O)C2 (centres undefined),.,.,.,-,-
O=C(Nc1ccc(Br)cc1)c1cccc(N2C(=O)C3C4CCC(C4)C3C2=O)c1 (centres undefined),-,-39.5,-,-,-
COc1ccc2oc(-c3ccncc3)cc(=O)c2c1,.,.,.,-,-
CN1C(=O)/C(=C\c2ccc(N(C)C)cc2)OC1=S,523,-66,-,-,-
CCNC(=O)CC1C(=O)N(c2ccc(F)cc2)C(=O)N1Cc1ccc(OC)c(OC)c1 (centres undefined),-,-,-,.,-
O=C(CNC(=O)c1cccs1)NCCN1CCN(c2ccccc2F)CC1,-,-,-,-52,-
SMILES,D1 ag,D1 antag,D1 PAM,DRD3 antagonist,DRD3 agonist
Cc1cccc(C)c1N=Cc1c(C(F)(F)F)[nH][nH]c1=O,-,-,-,-,-
CCOC(=O)c1[nH]c(C)c(C(=O)NC2CCCCC2)c1C,-,-89,-,-,-
CCOC(=O)C1=C(CNCc2ccc(C)cc2)NC(=O)NC1c1cc(C)ccc1C (centres undefined),-,-,-,-,-
CC[n+]1c(/C=C/N(C)c2ccccc2)oc2ccc(Cl)cc21,-,-,-,-,-
COc1ccc(F)cc1C(=O)C1CCCN(Cc2cccn2-c2ccccn2)C1 (centres undefined),-,-,-,?,-
CCC(C)c1nc2c(c(N3CCC3=O)c1-c1ccccc1)CCCC2 (centres undefined),.,.,.,-,62
CCCCc1n[nH]c2c1/C(=N/O)CC(C)(C)C2,-,-,-,-,-
COCCC(=O)N1CCC(Oc2ccc(C(=O)N3CCCC(OC)C3)cc2)CC1 (centres undefined),-,-34.9,-,-,-
CC1(C)C2CCC(CN=C(N)CSS(=O)(=O)O)C1C2 (centres undefined),.,.,.,-99.5,-
CC(=O)Nc1sc(N/N=C/c2ccccc2)nc1-c1ccc(C)cc1,-,-,-,-,-
O=C(NCc1nnc(SCC(=O)N2CCN(c3ccccc3)CC2)o1)c1ccc(F)cc1,-,-,-,-,-
O=C(NCc1ccco1)C1CCN(C(=O)N2CCOc3ccccc32)CC1,-,-,-,.,-
Cc1nnc(N2C(=O)c3oc4ccccc4c(=O)c3C2c2cccc(OCCC(C)C)c2)s1 (centres undefined),-,-,-,.,-
CN1CCN(CCCNC(=O)c2ccc3c(=O)n(CCc4ccccc4)c(=O)[nH]c3c2)CC1,-,-,-,-,-
C=CCn1c(-c2cccc(Cl)c2)n[nH]c1=S,-,-,-,-57,-
CC(=O)Nc1ccc(C(=O)Nc2nc(-c3ccccn3)cs2)cc1,-,-,-,-56,-
COCCNC(=S)N(CCc1c(C)[nH]c2ccc(F)cc12)Cc1ccco1,-,-,-,-,-
COc1ccc(-n2c(Cc3cccn3C)nnc2SCC(=O)Nc2cccc(OC)c2)cc1,-,-,-,-,-
Cc1nn(Cc2ccc(Cl)cc2)c(C)c1NC(=O)CSc1nc2c(c(C(F)(F)F)n1)CCc1ccccc1-2,-,-,-,-,-
CC(=O)Nc1ccc(NC(=O)CCc2c(C)nc3c(c(C)nn3-c3ccccc3)c2C)cc1,-,-,-,.,-
O=C(CCCn1c(=O)[nH]c2ccccc2c1=O)NCCSCc1ccccc1,-,-,-,-,-
CN(C(=O)CCn1c(=S)oc2ccccc21)c1ccc(F)cc1,-,-,-,-,-
Cc1ccc(OCCCCn2nnc3sc4c(c3c2=O)CCC(C)C4)cc1 (centres undefined),-,-,-,.,-
COc1ccc(CNCCC(c2ccc(OC(C)C)cc2)c2ccccc2OC)cc1 (centres undefined),35,-,-,-,-
C(=C\c1ccccc1)/CN1CCN(C(c2cc3ccccc3o2)c2nnnn2-c2ccc3c(c2)OCCO3)CC1 (centres undefined),.,.,.,-89,-
SMILES,D1 ag,D1 antag,D1 PAM,DRD3 antagonist,DRD3 agonist
COc1ccc2c(c1)c1c(c(=O)n(-c3ccc(C)cc3)c(=O)n1CC(=O)NCC1CCCO1)n2C (centres undefined),.,.,.,-,-
COC(=O)c1ccc(C2Nc3c(C)cc(C)cc3C3C=CCC32)cc1 (centres undefined),-,-,-,.,-
Cc1ccc(S(=O)(=O)N2CCCCC2)cc1NC(=O)CSc1nnc(C2CC2)n1C,.,.,.,-71,-
CCN(CC)C(=S)Nc1ccc2nc3n(c(=O)c2c1)CCCCC3,-,-,-,-,-
O=C(Nc1ccccc1F)c1ccc(O)c2ncccc12,-,-,-,.,.
COc1ccccc1NC(=S)NNC(=O)c1ccc(O)cc1,-,-,-,-82.7,-
CC(CCc1ccccc1)NC(=O)/C=C/c1ccc(Cl)cc1 (centres undefined),-,-86,-,-,-
COc1ccc(NS(=O)(=O)c2cccc(C(=O)OCC(=O)Nc3cc(C)on3)c2)cc1,-,-,-,-,-
O=C(C1CCCCC1)N1CCCC(c2nc3c(nnn3Cc3ccccc3)c(=O)[nH]2)C1 (centres undefined),-,-,-,-108,-
